Test [1] in a line: qHTS assay to identify small molecule antagonists of the estrogen related receptor (ERR) signaling pathway from Tox21 library - cell viability counter screen (AID 1224834). Further: nearly all actives have a fitted effect of over 30% in size. Further: potency means the concentration at half of the fitted maximal effect. In outline:
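Multiplexed viability counter screen in ERR cells: 17.5 h compound exposure at 37 C, CellTiter-Fluor added, 30 min at 37 C/5% CO2, fluorescence read.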
In general terms: qHTS replaces the single test concentration by a dilution series.

A short description of test [2]: qHTS assay to identify small molecule agonists of the constitutive androstane receptor (CAR) signaling pathway - cell viability counter screen (AID 1224836). Further: nearly all actives have a fitted effect of over 45% in size. In outline: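 HepG2-CYP2B6-hCAR, 2500 cells/well, 4 h pre-incubation; cpd 15 conc + PK11195 0.75 uM final; 23 h, 37 C/5% CO2; CellTiter-Fluor, fluorescence.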
Test [3] in a line: qHTS assay to identify small molecule antagonists of the constitutive androstane receptor (CAR) signaling pathway - cell viability counter screen (AID 1224837). Further: nearly all actives have a fitted effect of over 45% in size. Further: potency means the concentration at half of the fitted maximal effect. In outline: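 Read-out: CellTiter-Fluor fluorescence after 23 hr at 37 C/5% CO2. Cells: HepG2 double-stable for hCAR and CYP2B6-2.2kb. Compounds tested at 15 concentrations in the presence of CITCO, final concentration 50 nM.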

The target of test [4] is Nuclear receptor subfamily 1 group I member 3 (Homo sapiens) (UniProt Q14994). Description: qHTS assay to identify small molecule antagonists of the constitutive androstane receptor (CAR) signaling pathway (AID 1224838).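 Further: HepG2 cells stably expressing hCAR with CYP2B6 luciferase reporter stimulated by CITCO; nearly all actives have a fitted effect of over 40% in size.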 Further: potency means the concentration at half of the fitted maximal effect. In outline: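 Read-out: ONE-Glo luciferase luminescence after 30 min at room temperature. HepG2-CYP2B6-hCAR double-stable cells, compounds in 15-point titration plus 50 nM CITCO final, 24 h at 37 C/5% CO2.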

For test [5] the target is unchanged. Description: qHTS assay to identify small molecule agonists of the constitutive androstane receptor (CAR) signaling pathway (AID 1224839). Further: nearly all actives have a fitted effect of over 15% in size. Further: potency means the concentration at half of the fitted maximal effect.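 On activation: HepG2 cells stably carrying human CAR and a CYP2B6 luciferase reporter.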 In outline:
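HepG2-CYP2B6-hCAR cells, 2500/well, 4 h pre-incubation; compounds 15 conc.; PK11195 0.75 uM final; 24 h, 37 C/5% CO2; ONE-Glo luciferase read.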

A short description of test [6]: qHTS assay to identify small molecule antagonists of the estrogen related receptor signaling pathway with the pleiotropic PPARgamma coactivator (PGC) from Tox21 10K library - cell viability counter screen (AID 1224840; active means well fitted cell-killing curve with a large enough effect in the repeat runs, not every such curve was filed as active; further: nearly all actives have a fitted effect of over 40% in size). In outline: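 Fluorescence read-out of CellTiter-Fluor viability reagent, added after cells had been exposed to compound in DMSO for 17.5 h at 37 C; 30 min development at 37 C/5% CO2. Cells: PGC/ERR line, 2,000/well.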

Test [7] is described as follows: qHTS assay to identify small molecule antagonists of the estrogen related receptor signaling pathway with the pleiotropic PPARgamma coactivator (PGC) from Tox21 10K library (AID 1224841; call rule not given here; further: actives are mostly falling curves and most rising ones were filed inactive; nearly all actives have a fitted effect of over 50% in size). In outline: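 Luminescence read-out (One-Glo luciferase reagent, 30 min at room temperature) from PGC/ERR cells exposed to DMSO-dissolved test compounds for 18 h at 37 C; cells, 2,000 per well, had been preincubated 6 h before compound transfer.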

A short description of test [8]: qHTS assay to identify small molecule agonists of the estrogen related receptor signaling pathway with the pleiotropic PPARgamma coactivator (PGC) from Tox21 10K library (AID 1224842). Further: nearly all actives have a fitted effect of over 15% in size. Further: potency means the concentration at half of the fitted maximal effect. In outline: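 PGC/ERR reporter cells (NTP line) were seeded 2,000 per well, rested 6 h at 37 C/5% CO2, then pin-dosed with compounds in DMSO for 18 h at 37 C; luciferase read by One-Glo luminescence after 30 min at room temperature.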

In test [9] the target is Thyrotropin receptor (Homo sapiens) (UniProt P16473). As to the kind of experiment: qHTS assay to identify small molecule agonists of the thyroid stimulating hormone receptor (TSHR) signaling pathway (AID 1224843; calls by dose curve; further: nearly all actives have a fitted effect of over 45% in size). In outline:
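Compounds are titrated over 15 concentrations, in triplicate, onto TSHR-HEK293 cells seeded at 800/well. Plates sit 30 min at room temperature before cAMP-d2 and anti-cAMP cryptate are added; signal is read after a further hour.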

A short description of test [10]: qHTS assay to identify small molecule agonists of the hypoxia (HIF-1) signaling pathway - cell viability counter screen (AID 1224844; calls by dose curve; further: nearly all actives have a fitted effect of over 50% in size). In outline:
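CellTiter-Glo luminescence read-out, 30 min RT, taken in the same wells as the beta-lactamase HRE reporter assay; HRE-bla ME-180 cells, 0.5% dialyzed FBS, 17 hr compound treatment at 37C, 5% CO2.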

The nature of test [11]: qHTS assay to identify small molecule agonists of H2AX (AID 1224845; active means well fitted activation curve with a large enough effect in the signal ratio in the repeat runs, not every such curve was filed as active; the % refers to the signal ratio). In outline:
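Wild-type CHO-K1 cells plated overnight, then exposed 3 hr at 37C to compounds at 15 concentrations (0.76% DMSO). Lysed, then HTRF anti-pH2AX(S139)-cryptate/anti-H2AX-d2 detection after 24 hr at room temperature; emissions 665 and 620 nm.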

The nature of test [12]: qHTS assay to identify small molecule agonists of the hypoxia (HIF-1) signaling pathway (AID 1224846; active means well fitted activation curve with a large enough effect in the signal ratio in the repeat runs, not every such curve was filed as active; the % refers to the signal ratio). In outline:
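Beta-lactamase FRET read-out (CCF4-AM substrate) from ME-180 cells carrying an HRE-driven bla reporter, after 17 hrs compound exposure at 37C/5% CO2. Cells were seeded at 2,000 per well in 0.5% dialyzed FBS medium and preincubated 5 hrs.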

Test [13] is described as follows: qHTS assay to identify small molecule antagonists of the estrogen related receptor (ERR) signaling pathway from Tox21 library (AID 1224848). Further: nearly all actives have a fitted effect of over 50% in size. Further: potency means the concentration at half of the fitted maximal effect. In outline: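 First, 2,000 ERR cells per well were plated and held 6 h at 37 C/5% CO2. Next, compounds in DMSO were pinned in and left 18 h at 37 C. Finally, ONE-Glo was added and luminescence read after 30 min at room temperature.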

The nature of test [14]: qHTS assay to identify small molecule agonists of the estrogen related receptor (ERR) signaling pathway from Tox21 library (AID 1224849; calls by dose curve; further: nearly all actives have a fitted effect of over 15% in size). The conditions noted are these: ERR reporter cell line, ONE-Glo luciferase, 18 h. In outline:
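Luminescence readout (ONE-Glo, 30 min RT) after 18 h compound exposure at 37 C of NTP-supplied ERR reporter cells; cells were plated 6 h before compound addition by pin tool.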

Test [15] can be described thus: qHTS RealTime-Glo MT Cell Viability Assay in HepG2 cells - 24 hour (AID 1224867). Further: nearly all actives have a fitted effect of over 50% in size. Further: potency means the concentration at half of the fitted maximal effect. In outline:
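HepG2 cells were seeded at 600 cells/well together with NanoLuc luciferase and a cell-permeant prosubstrate, preincubated 5 h at 37 C/5% CO2, then pin-dosed with compounds in DMSO. Nonlytic luminescence from viable cells was read at each time point.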

The nature of test [16]: qHTS RealTime-Glo MT Cell Viability Assay in HEK293 cells - 32 hour (AID 1224868). Further: nearly all actives have a fitted effect of over 50% in size. Further: potency means the concentration at half of the fitted maximal effect. In outline: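 HEK293 cells were seeded at 600 cells/well together with NanoLuc luciferase and cell-permeant prosubstrate, preincubated 5 h at 37 C/5% CO2, then given compound in DMSO by pintool. Luminescence from viable-cell prosubstrate reduction was read repeatedly over 40 h.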
A short description of test [17]: A CellTox Green Cytotoxicity Assay to monitor cytotoxicity in HEK293 cells - 0 hour (AID 1224869). Further: nearly all actives have a fitted effect of over 50% in size. In outline: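 Read-out: fluorescence of a cell-impermeant cyanine dye staining DNA of dead cells, proportional to cytotoxicity. HEK293, 600 cells/well with reagent, compound (23 nL DMSO) added after 5 h; reads at 0, 8, 16, 24, 32, 40 h.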
In test [18] the target is Luciferin 4-monooxygenase (Photinus pyralis) (UniProt P08659). As to the kind of experiment: qHTS assay to identify small molecule inhibitors of firefly luciferase (AID 1224835). Further: nearly all actives have a fitted effect of over 25% in size. Further: potency means the concentration at half of the fitted maximal effect. In outline: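 Quantitative HTS format; KM concentrations of both substrates. Purified P. pyralis FLuc activity quantified from luminescence images.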
The nature of test [19]: qHTS assay to identify small molecule agonists of H2AX - cell viability counter screen (AID 1224847; calls by dose curve; further: top concentration of the series differs between compounds; nearly all actives have a fitted effect of over 30% in size). In outline:
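Cells plated first: CHO-K1, 1000 per well in 10% FBS medium, incubated overnight at 37C. Then 15-point compound titration added (final DMSO 0.76%) for 3 hr. Finally CellTiter-Glo added and luminescence read.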

Several values for one entry are separate records, joined by “and”; a condition that tells them apart may be missing. Equal values may be shown once. Results filed as inconclusive are left out. More than one record can exist for a structure, and the calls need not agree. Activity calls are given as the source filed them. Unless noted, the call rests on the fitted dose curve; in most records, active means well fitted curve in the direction sought with a large enough effect in the repeat runs; inconclusive means weak or mixed curves; inactive means no such curve, though single readings can be large; an effect the other way counts as inactive or inconclusive.
On the % scale 0 is the no-effect control and ±100 the full control effect.

Nuclear receptor subfamily 1 group I member 3 (Homo sapiens), sequence (Q14994 whole entry, looked up): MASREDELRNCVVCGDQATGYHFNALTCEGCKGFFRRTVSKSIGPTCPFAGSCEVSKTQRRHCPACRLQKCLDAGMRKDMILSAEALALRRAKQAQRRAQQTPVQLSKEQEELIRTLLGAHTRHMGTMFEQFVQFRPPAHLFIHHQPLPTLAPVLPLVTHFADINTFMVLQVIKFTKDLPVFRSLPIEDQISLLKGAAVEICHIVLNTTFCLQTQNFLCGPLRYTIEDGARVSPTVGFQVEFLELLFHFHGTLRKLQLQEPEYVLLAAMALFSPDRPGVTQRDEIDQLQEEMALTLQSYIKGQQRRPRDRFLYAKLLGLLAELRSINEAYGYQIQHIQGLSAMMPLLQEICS
Thyrotropin receptor (Homo sapiens), sequence (P16473 whole entry, looked up): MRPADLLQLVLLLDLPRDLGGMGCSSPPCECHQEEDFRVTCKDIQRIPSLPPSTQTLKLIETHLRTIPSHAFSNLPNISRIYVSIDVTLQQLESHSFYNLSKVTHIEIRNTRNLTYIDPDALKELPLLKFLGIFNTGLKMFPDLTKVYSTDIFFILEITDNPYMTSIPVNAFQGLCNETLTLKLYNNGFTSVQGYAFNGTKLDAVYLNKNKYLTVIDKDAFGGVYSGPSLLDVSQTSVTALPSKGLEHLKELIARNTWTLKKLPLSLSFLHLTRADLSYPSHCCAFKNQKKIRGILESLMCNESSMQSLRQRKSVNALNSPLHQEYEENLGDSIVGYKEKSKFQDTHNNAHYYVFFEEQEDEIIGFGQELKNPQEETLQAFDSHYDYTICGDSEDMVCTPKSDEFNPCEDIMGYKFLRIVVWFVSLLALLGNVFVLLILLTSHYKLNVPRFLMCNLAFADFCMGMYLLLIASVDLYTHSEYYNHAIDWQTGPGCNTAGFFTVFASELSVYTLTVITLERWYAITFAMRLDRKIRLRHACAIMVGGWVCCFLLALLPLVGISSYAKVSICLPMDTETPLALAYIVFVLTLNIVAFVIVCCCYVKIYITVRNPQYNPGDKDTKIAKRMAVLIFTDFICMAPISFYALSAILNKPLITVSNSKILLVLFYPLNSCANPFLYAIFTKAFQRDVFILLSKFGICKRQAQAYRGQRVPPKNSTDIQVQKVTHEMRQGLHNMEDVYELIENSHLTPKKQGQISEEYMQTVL
Luciferin 4-monooxygenase (Photinus pyralis), sequence (P08659 whole entry, looked up): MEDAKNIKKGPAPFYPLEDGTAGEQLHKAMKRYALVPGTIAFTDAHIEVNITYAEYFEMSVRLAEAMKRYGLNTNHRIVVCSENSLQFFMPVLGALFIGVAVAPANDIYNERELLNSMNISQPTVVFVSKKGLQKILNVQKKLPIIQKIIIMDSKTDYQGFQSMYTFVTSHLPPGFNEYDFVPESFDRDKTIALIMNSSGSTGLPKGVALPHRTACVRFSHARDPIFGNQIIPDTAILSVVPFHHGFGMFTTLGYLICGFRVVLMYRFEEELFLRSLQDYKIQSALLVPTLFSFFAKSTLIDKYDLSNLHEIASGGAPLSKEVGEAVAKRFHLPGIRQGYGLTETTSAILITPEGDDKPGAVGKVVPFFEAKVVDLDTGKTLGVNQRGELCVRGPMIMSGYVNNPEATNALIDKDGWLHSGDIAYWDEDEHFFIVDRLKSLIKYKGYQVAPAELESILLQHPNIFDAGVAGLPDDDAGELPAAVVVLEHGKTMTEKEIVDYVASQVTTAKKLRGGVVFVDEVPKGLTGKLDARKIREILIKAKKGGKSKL

For the molecule `c1ccc(Nc2ccccc2)cc1`, the Potency in [1] was 48.5 µM (active) and inactive; in test [13], 27.3 µM (active) and inactive; in [16] it was 19.5 µM (active) and inactive. In addition, the Potency result in test [2], in [3], in test [4], in test [5], in test [6] and in test [7] was “inactive” in each case. In addition, the Potency result in test [8], in [9], in [10], in [12], in test [15] and in test [17] was “inactive” each time. For the same molecule, the outcome in test [11] was inactive. For the same molecule, the activity change, positive = activation in test [14] (at 92.4 µM (top of the series)) was -73.5% (inactive) and -5.69% (inactive).

For the molecule `O=Cc1ccccc1O`, the Potency result in [1], in [18], in test [3], in test [4], in test [5] and in test [6] was “inactive” each time. In addition, the Potency result in test [9], in [10], in test [15], in [16] and in test [17] was “inactive” throughout. Besides, the molecule was called inactive in [11].

Take `CC1=CCC(C(C)(C)O)CC1` (configuration not stated): the Potency result in [1], in test [18], in [3], in test [6], in test [9] and in test [10] was “inactive” throughout. Also, the Potency entry in [12], in test [19], in test [15], in [16] and in [17] was “inactive” throughout. The outcome in test [11] was inactive.

As to `O=C(/C=C/C=C/c1ccc2c(c1)OCO2)N1CCCCC1`, the Potency is 5.04 µM (active) and 6.33 µM (active) in [18]; 1.73 µM (active) and 3.86 µM (active) in test [5]; 17.3 µM (active) and 9.69 µM (active) in test [8]; 55.1 µM (active) in [16]. Also, the Potency result in [3], in [4], in [6], in test [7], in test [9] and in test [10] was “inactive” in each case. Further, the Potency result in [19], in test [13], in test [15] and in test [17] was “inactive” each time. For the same molecule, the activity change, positive = activation in test [14] (at 92.4 µM (top of the series)) is 24.4% (active) and 12.9% (active).

On to `CC(C)(C)NC(=O)[C@H]1CC[C@H]2[C@@H]3CC[C@H]4NC(=O)C=C[C@]4(C)[C@H]3CC[C@]12C`, for which the Potency entry in test [1], in [18], in test [3], in test [4], in test [5] and in [6] was “inactive” throughout. Further, the Potency entry in [10], in test [15], in test [16] and in test [17] was “inactive” in each case. Also, the molecule was called inactive in test [11].

Consider `c1ccc2c(c1)Oc1ccccc1S2`, for which the Potency result in test [1], in test [3], in test [4], in test [5], in test [6] and in test [9] was “inactive” throughout. The Potency entry in [12], in test [19], in [15], in test [16] and in [17] was “inactive” each time. Besides, the Potency in [18] is 72.1 µM (active). The molecule was classed as inactive in test [11].

Take `c1ccncc1`: the Potency entry in test [1], in [18], in test [3], in test [4], in test [5] and in test [6] was “inactive” throughout. Also, the Potency entry in test [9], in test [12], in [15], in test [16] and in [17] was “inactive” each time. In [11], the molecule was called inactive.

For `COc1cccc2c1C(=O)c1c(O)c3c(c(O)c1C2=O)C[C@@](O)(C(=O)CO)C[C@@H]3O[C@H]1C[C@H](N)[C@H](O)[C@H](C)O1`, the Potency is 2.17 µM (active) and 6.68 µM (active) in [1]; 15.5 µM (active) in test [18]; 2.17 µM (active) and 5.96 µM (active) in test [3]; 137 nM (active) and 1.06 µM (active) in test [4]; 216 nM (active) and 596 nM (active) in [8]; “inactive and 1.69 µM (active)” in [15]. Besides, the Potency in test [16] was 123 nM (active) and 213 nM (active). Further, the Potency entry in test [5], in test [7], in test [9], in [13] and in test [17] was “inactive” each time. Besides, the activity change, positive = activation in test [14] (at 42.5 µM (top of the series)) is -2.08% (inactive) and 0.0204% (inactive).

On to `COC(=O)Nc1nc2ccc(S(=O)c3ccccc3)cc2[nH]1` (configuration not stated), for which the Potency result in test [18], in test [2], in test [3], in test [4], in test [6] and in test [7] was “inactive” each time. Also, the Potency entry in test [10], in test [19], in [13], in test [15] and in test [17] was “inactive” in each case. Moreover, the Potency entry was “inactive and 6.68 µM (active)” in test [5]; “inactive and 11.9 µM (active)” in [8]; 9.76 µM (active) and 952 nM (active) in [16]. In [11], the outcome was inactive. In addition, the activity change, positive = activation was 3.15% (active) in test [14] (at 42.5 µM (top of the series)) and -9.11% (inactive) in test [14] (at 92.4 µM (top of the series)).

(Values after PubChem BioAssay (Tox21).)
